Experimental findings from PubChem BioAssay (NCATS) are described below.

Values joined by “and” are separate entries in the source; they are usually repeats but may differ in a detail not shown here. Equal values may be shown once. Inconclusive results are not listed. Values without a mark were called inactive. Active and inactive are the calls of the source. Calls follow the shape of the dose curve; as a rule, active = well fitted curve in the direction sought with a large enough effect; inconclusive = small, poorly fitted or top-dose-only effect, or another doubt; inactive = no such curve, though single readings can be large; an effect the other way counts as inactive or inconclusive.
% is scaled to controls: 0 for no effect and ±100 for the full control effect.

The nature of the first experiment: Cell Viability qHTS for small molecule stabilizers of the endoplasmic reticulum resident proteome (AID 1508629).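 Also: compound exposure about 46 h in total before the viability read.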 Also: potency is read from the fitted curve at half-maximal effect.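 As to max response: human SH-SY5Y neuroblastoma cells carrying the GLuc-SERCaMP reporter.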 The conditions noted are these: cell viability counter-screen, 100 nM thapsigargin for final 4 h. On the technique in general: qHTS replaces the single test concentration by a dilution series.
As for `Nc1c(Cl)c(Cl)c(Cl)c(Cl)c1Cl`, the max response is 1.55%. As to `C/C=C(/C)C(=O)O[C@H]1C(C)=C2[C@H]([C@@H]1OC(=O)CCCCCCC)[C@@](C)(OC(C)=O)C[C@H](OC(=O)CCC)[C@@]1(O)[C@H]2OC(=O)[C@@]1(C)O`, the Potency is 251 nM (active) and 224 nM (active).

`C[C@H]1CCCC=CC2C[C@H](O)C[C@@H]2[C@H](O)C=CC(=O)O1` (stereo not given in full): the Potency is 70.8 nM (active). Take `Nc1ccc(Cl)cc1N`: the max response was 1.89%. The same measure, in the same setting: as for `Nc1ccc(N=Nc2ccccc2)cc1`, the figure is 1.98%.

In the case of `CC=C(C)C(=O)O[C@H]1C(C)=C2[C@@H]3OC(=O)[C@@](C)(O)[C@@]3(O)[C@@H](OC(=O)CCC)C[C@](C)(OC(C)=O)[C@@H]2[C@@H]1OC(=O)CCCCCCC`, the Potency is 282 nM (active).

With `CNCCc1ccc(O)c(O)c1`, the max response is 11.4%. Take `O=[N+]([O-])c1c2ccccc2cc2ccccc12`: the max response is -4.03%. The same measure, in the same setting: with `NC1CCc2cc(O)c(O)cc2C1` (stereo not given) the figure was 25.8%; with `Clc1ccc(C(c2ccc(Cl)cc2)n2cc[n+](CC(OCc3ccc(Cl)cc3Cl)c3ccc(Cl)cc3Cl)c2)cc1` (stereo not given), -14.7%.

Turning to `c1ccc2c(CN3CCNCC3)cccc2c1`, the max response is 15%.

A further experiment in a line: Primary qHTS for small molecule stabilizers of the endoplasmic reticulum resident proteome: Secreted ER Calcium Modulated Protein (SERCaMP) assay (AID 1508630). The following applies: SH-SY5Y GLuc-SERCaMP (Gaussia luciferase released on ER calcium loss) secretion, thapsigargin, luminescence; series mostly up to 38.4 µM; activity change, negative = inhibition: at the top concentration. In outline: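 The SH-SY5Y reporter protocol was run at 3 concentrations up to 38.3 uM (primary) or 11 concentrations (follow-up): 16 h compound, 100 nM thapsigargin for 4 h, then extracellular luciferase luminescence.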
For `CC(=Cc1csc(C)n1)[C@@H]1C[C@H]2O[C@]2(C)CCC[C@H](C)[C@@H](O)[C@@H](C)C(=O)C(C)(C)[C@@H](O)CC(=O)O1`, the “activity change, negative = inhibition” value was 73%.

In the case of `CC(=O)O[C@@]12CO[C@H]1C[C@H](O)[C@@]1(C)C(=O)[C@H](O)C3=C(C)[C@@H](O)C[C@@](O)([C@@H](OC(=O)c4ccccc4)[C@@H]21)C3(C)C`, the “activity change, negative = inhibition” value is 0%. As to `CCCN1CCO[C@@H]2c3cc(O)ccc3OC[C@@H]21`, the “activity change, negative = inhibition” value is 102%. For the compound `CC(N[C@H]1C[C@H]1c1ccccc1)c1ccc2c(c1)OCCO2` (stereo not given in full), the “activity change, negative = inhibition” value is 48.7%.

In the case of `CC[C@H]1C=CC=CC[C@@H](C)[C@H](O)[C@@](C)(O)C(=O)[C@@H](C)[C@H](O)[C@@H](C)C(=O)[C@@H](C)[C@H](O)[C@@H](C)C=CC(=O)O[C@@H]2[C@@H](C)[C@H](CC1)O[C@]1(CC[C@H](C)[C@H](C[C@@H](C)O)O1)[C@H]2C`, the “activity change, negative = inhibition” value is 224%. Regarding `C/C=C(/C)C(=O)O[C@H]1C(C)=C2[C@H]([C@@H]1OC(=O)CCCCCCC)[C@@](C)(OC(C)=O)C[C@H](OC(=O)CCC)[C@@]1(O)[C@H]2OC(=O)[C@@]1(C)O`, the Potency entry was “inactive”.

Take `Oc1ccc2c3c1O[C@H]1c4[nH]c5c(c4C[C@@]4(O)[C@@H](C2)N(CC2CC2)CC[C@]314)C[C@@]1(O)[C@H]2Cc3ccc(O)c4c3[C@@]1(CCN2CC1CC1)[C@H]5O4`: the Potency result was “inactive”. Consider `COC[C@H]1OC(=O)c2coc3c2[C@@]1(C)C1=C(C3=O)[C@@H]2CC[C@H](O)[C@@]2(C)C[C@@H]1OC(C)=O`, for which the “activity change, negative = inhibition” value was 150%. On to `O=C(Cc1ccc(Cl)c(Cl)c1)N1CCCCC1CN1CCCC1` (stereo not given), for which the Potency result is “inactive”. On to `C[C@@H]1[C@H](O)[C@@H](C)C=CC=CCCC=CC=CC=CC=C[C@H](O[C@H]2O[C@@H](C)[C@H](O)[C@@H](N)[C@@H]2O)CC2O[C@](O)(C[C@@H](O)[C@H](O)CC[C@@H](O)C[C@@H](O)C[C@@H](O)CC(=O)O[C@H]1C)C[C@H](O)[C@H]2C(=O)O`, for which the “activity change, negative = inhibition” value is 20.7%.

In the case of `CN[C@@H]1C[C@@H](c2ccc(Cl)c(Cl)c2)c2ccccc21`, the “activity change, negative = inhibition” value is 152%. Turning to `CC=C(C)C(=O)O[C@H]1C(C)=C2[C@@H]3OC(=O)[C@@](C)(O)[C@@]3(O)[C@@H](OC(=O)CCC)C[C@](C)(OC(C)=O)[C@@H]2[C@@H]1OC(=O)CCCCCCC`, the “activity change, negative = inhibition” value is 182%. As for `c1ccc(CCCN2CCN(CCOC(c3ccccc3)c3ccccc3)CC2)cc1`, the Potency entry was “inactive”. Regarding `CC(O)=C(C#N)C(=O)Nc1cc(Br)ccc1Br`, the “activity change, negative = inhibition” value is 0%. On the same count and under the same terms, as for `C=C1C[C@H]2[C@H]3CCC(=O)[C@@]3(C)CC[C@@H]2[C@@]2(C)C=CC(=O)C=C12`, the figure is 1.64%. On to `CC(C)(O)C=CC(=O)[C@](C)(O)[C@H]1[C@H](O)C[C@]2(C)[C@@H]3CC=C4[C@@H](C=C(O)C(=O)C4(C)C)[C@]3(C)C(=O)C[C@@]12C`, for which the “activity change, negative = inhibition” value is 0%.

Turning to `C#C[C@]1(O)C=C[C@@H]2[C@@H]3CCC4=CC(=O)CC[C@@H]4[C@H]3CC[C@@]21CC`, the “activity change, negative = inhibition” value was 41.9%. Regarding `Clc1cnc(Oc2ccc(Oc3ncc(Cl)cc3Cl)cc2)c(Cl)c1`, the Potency entry is “inactive”.

With `COC1=CC(C)=C[C@@H](C)[C@@H](O)[C@@H](C)CC(C)=CC=C[C@H](OC)[C@H]([C@@H](C)[C@@H](O)[C@H](C)[C@@]2(O)C[C@@H](O)[C@H](C)[C@@H](C(C)C)O2)OC1=O`, the “activity change, negative = inhibition” value was 65.9%. As to `CC(=Cc1csc(C)n1)[C@@H]1C[C@H]2O[C@@H]2CCC[C@H](C)[C@@H](O)[C@@H](C)C(=O)C(C)(C)[C@@H](O)CC(=O)O1`, the “activity change, negative = inhibition” value is 80.5%.

For `CC(C)Oc1cccnc1N(C)C1CCN(Cc2ccccc2)CC1`, the “activity change, negative = inhibition” value is -25%. For `CO[C@H]1CCC(O[C@H]2C[C@H]([C@]3(C)CC[C@]4(C[C@H](O)[C@@H](C)[C@@H]([C@@H](C)C=C(C)C(=O)[C@H](C)C[C@H](C)C(=O)O)O4)O3)O[C@]3(O[C@@H]([C@H]4O[C@@](O)(CO)[C@H](C)C[C@H]4C)C[C@H]3C)[C@H]2C)O[C@H]1C` (stereo not given in full), the “activity change, negative = inhibition” value was 183%.

For `CCCN1CCC[C@H](c2cccc(O)c2)C1`, the “activity change, negative = inhibition” value was -11.7%. As to `NC1CC1c1ccccc1` (stereo not given), the Potency result was “inactive”. `C[C@@H]1O[C@H](C[N+](C)(C)C)C[C@H]1O`: the “activity change, negative = inhibition” value is 26.2%. On the same count and under the same terms, with `C=C[C@@H]1CN2CCC1C[C@@H]2[C@@H](O)c1ccnc2ccccc12` (stereo not given in full) the figure was 130%. As to `C[C@@H](N)Cc1cnc[nH]1`, the Potency entry was “inactive”.

Consider `CC(C)[C@]12O[C@@H]1[C@@H]1O[C@]13[C@]1(O[C@H]1C[C@@H]1C4=C(CC[C@@]13C)C(=O)OC4)[C@H]2O`, for which the “activity change, negative = inhibition” value is 144%. On the same count and under the same terms, as for `COc1ccc(CC2NCCc3cc(OC)c(OC)cc32)cc1OC` (stereo not given), the figure is 101%.
